Ten compounds from PubChem BioAssay (Tox21) can be followed below.

Assay [1] in a line: qHTS assay for identifying genotoxic compounds that show differential cytotoxicity against isogenic chicken DT40 cell lines with known DNA damage response pathways - wild type cell line (AID 743012). Note: potency is the fitted concentration of half-maximal effect; nearly all actives have a fitted effect of over 60% in size. An outline of the steps: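 First, wild type DT40 cells were plated at 300 per well and equilibrated about 0.5 h at 37 C/5% CO2. Next, compounds in DMSO were added and exposure lasted 40 h. Finally, CellTiter-Glo was added for 30 min at room temperature and luminescence recorded.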

Assay [2] is described as follows: qHTS assay for identifying genotoxic compounds that show differential cytotoxicity against isogenic chicken DT40 cell lines with known DNA damage response pathways - Rev3 mutant cell line (AID 743014). Note: potency is the fitted concentration of half-maximal effect; nearly all actives have a fitted effect of over 55% in size.
The nature of assay [3]: qHTS assay for identifying genotoxic compounds that show differential cytotoxicity against isogenic chicken DT40 cell lines with known DNA damage response pathways - Rad54/Ku70 mutant cell line (AID 743015). Note: potency is the fitted concentration of half-maximal effect; nearly all actives have a fitted effect of over 60% in size. For orientation: In qHTS, concentration-response curves come from the screen itself.
Assay [4] can be described thus: qHTS assay to identify small molecule antagonists of the androgen receptor (AR) signaling pathway using the MDA cell line - cell viability counter screen (AID 743041; note: nearly all actives have a fitted effect of over 45% in size). The method, boiled down: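 MDA-kb2 AR-luc human breast carcinoma cells (MMTV-luciferase, AR/GR responsive) were treated with compounds plus R1881 agonist for 16 h at 37 °C. Viability was read as CellTiter-Fluor fluorescence in the same wells as the reporter assay.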

Assay [5] in a line: qHTS assay to identify small molecule antagonists of the thyroid receptor (TR) signaling pathway - cell viability counter screen (AID 743064). Note: potency is the fitted concentration of half-maximal effect; nearly all actives have a fitted effect of over 50% in size. An outline of the steps:
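Viability of T3-stimulated (1 nM final) GH3.TRE-Luc cells is measured by CellTiter-Fluor fluorescence after 23.5 h compound exposure at 37 °C plus 30 min reagent incubation.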

A short description of assay [6]: qHTS assay to identify small molecule antagonists of the estrogen receptor alpha (ER-alpha) signaling pathway - cell viability counter screen (AID 743074; calls by dose curve; note: nearly all actives have a fitted effect of over 45% in size; note: potency is the fitted concentration of half-maximal effect).
Assay [7] has as its target Estrogen receptor (Homo sapiens) (UniProt P03372). In words: qHTS assay to identify small molecule agonists of the estrogen receptor alpha (ER-alpha) signaling pathway (AID 743075; calls by dose curve; note: potency is the fitted concentration of half-maximal effect).
Assay [8] has the same target. In words: qHTS assay to identify small molecule agonists of the estrogen receptor alpha (ER-alpha) signaling pathway using the BG1 cell line (AID 743079). Note: nearly all actives have a fitted effect of over 20% in size. Note: potency is the fitted concentration of half-maximal effect.
For a further assay, the target named is Aromatase (Homo sapiens) (UniProt P11511). Briefly: qHTS assay to identify aromatase inhibitors (AID 743083). Note: nearly all actives have a fitted effect of over 55% in size. Note: potency is the fitted concentration of half-maximal effect.
Aromatase (Homo sapiens), sequence (P11511 whole entry, looked up): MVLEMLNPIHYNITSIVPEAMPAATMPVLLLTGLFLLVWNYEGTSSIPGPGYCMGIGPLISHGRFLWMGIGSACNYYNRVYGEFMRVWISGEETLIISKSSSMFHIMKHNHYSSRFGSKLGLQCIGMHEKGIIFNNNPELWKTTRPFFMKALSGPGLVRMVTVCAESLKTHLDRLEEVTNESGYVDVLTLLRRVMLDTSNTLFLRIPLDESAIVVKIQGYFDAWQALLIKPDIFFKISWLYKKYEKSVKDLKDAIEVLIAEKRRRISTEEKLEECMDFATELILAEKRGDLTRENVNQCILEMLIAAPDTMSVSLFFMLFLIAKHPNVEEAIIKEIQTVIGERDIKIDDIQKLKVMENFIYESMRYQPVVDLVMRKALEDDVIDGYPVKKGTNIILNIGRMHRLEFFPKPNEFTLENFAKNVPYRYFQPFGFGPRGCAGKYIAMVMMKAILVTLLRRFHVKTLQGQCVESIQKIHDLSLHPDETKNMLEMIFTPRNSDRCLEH
Assay [9] in a line: qHTS assay to identify small molecule antagonists of the androgen receptor (AR) signaling pathway - cell viability counter screen (AID 743033; note: nearly all actives have a fitted effect of over 45% in size; note: potency is the fitted concentration of half-maximal effect).
The nature of assay [10]: qHTS assay to identify small molecule antagonists of the thyroid receptor (TR) signaling pathway (AID 743065). Note: nearly all actives have a fitted effect of over 55% in size. Note: potency is the fitted concentration of half-maximal effect. The method, boiled down:
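GH3.TRE-Luc rat pituitary cells carrying two TR response elements driving luciferase were plated for 4 h, given compound plus 1 nM T3 (final), and incubated 23.5 h at 37 C. ONE-Glo luminescence measured reporter inhibition; CellTiter-Fluor fluorescence tracked cytotoxicity.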

Assay [11] concerns thyroid hormone receptor (rat, GH3 cells). Briefly: qHTS assay to identify small molecule agonists of the thyroid receptor (TR) signaling pathway (AID 743066; calls by dose curve).
Assay [12] can be described thus: qHTS assay to identify small molecule antagonists of the estrogen receptor alpha (ER-alpha) signaling pathway using the BG1 cell line (AID 743080; calls by dose curve;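 note: BG1 cells stimulated with 17beta-estradiol alongside compound; nearly all actives have a fitted effect of over 25% in size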; note: potency is the fitted concentration of half-maximal effect). The method, boiled down: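 Seeding, 24 h rest, compound transfer from DMSO, 17beta-estradiol addition, 21.5 h incubation, CellTiter-Fluor (30 min, 37 C), then ONE-Glo (30 min, room temperature): this sequence was run on BG1-Luc-4E2 reporter cells.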

A short description of assay [13]: qHTS assay to identify small molecule antagonists of the estrogen receptor alpha (ER-alpha) signaling pathway using the BG1 cell line - cell viability counter screen (AID 743081).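 Note: compound given together with 17beta-estradiol as the ER stimulus; series mostly up to about 70 µM; nearly all actives have a fitted effect of over 45% in size.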
Assay [14] deals with Estrogen receptor (Homo sapiens) (UniProt P03372). In words: qHTS assay to identify small molecule antagonists of the estrogen receptor alpha (ER-alpha) signaling pathway (AID 743069; active = well fitted curve in the direction sought with a large enough effect in the signal ratio in the repeat runs, not every such curve was filed as active; inconclusive = weak or mixed curves, or effect the other way; inactive = no such curve, though single readings can be large or run the other way; the % refers to the signal ratio; note: potency is the fitted concentration of half-maximal effect). The method, boiled down: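 HEK293 cells stably carrying an ER-alpha-UAS-bla beta-lactamase reporter were pre-cultured overnight in 2% charcoal-stripped FBS medium. Test compounds in DMSO were added together with 17beta-estradiol for 18 hr at 37C. Read-out was fluorescence after 2 hr with LiveBLAzer B/G FRET substrate at room temperature.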
Estrogen receptor (Homo sapiens), sequence (P03372 whole entry, looked up): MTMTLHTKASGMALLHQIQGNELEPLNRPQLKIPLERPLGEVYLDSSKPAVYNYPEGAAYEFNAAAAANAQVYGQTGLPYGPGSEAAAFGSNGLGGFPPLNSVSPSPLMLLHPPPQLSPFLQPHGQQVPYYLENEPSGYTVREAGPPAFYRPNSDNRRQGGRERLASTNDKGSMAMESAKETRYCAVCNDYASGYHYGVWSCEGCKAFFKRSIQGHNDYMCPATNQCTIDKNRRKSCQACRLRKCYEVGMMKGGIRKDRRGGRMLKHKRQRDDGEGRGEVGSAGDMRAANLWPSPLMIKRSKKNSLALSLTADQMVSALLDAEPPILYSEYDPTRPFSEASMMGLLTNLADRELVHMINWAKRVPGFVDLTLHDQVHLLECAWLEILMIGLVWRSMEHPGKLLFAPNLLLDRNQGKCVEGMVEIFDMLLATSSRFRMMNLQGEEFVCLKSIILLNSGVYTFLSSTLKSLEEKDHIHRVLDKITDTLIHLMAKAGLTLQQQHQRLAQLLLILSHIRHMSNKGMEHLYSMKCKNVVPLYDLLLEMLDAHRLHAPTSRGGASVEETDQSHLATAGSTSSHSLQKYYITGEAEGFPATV

For assay [15], the target named is Androgen receptor (Homo sapiens) (UniProt P10275). In words: qHTS assay to identify small molecule agonists of the androgen receptor (AR) signaling pathway (AID 743036; active = well fitted activation curve with a large enough effect in the signal ratio in the repeat runs, with a control signal flat, not every such curve was filed as active; inconclusive = weak or mixed curves, or effect the other way; inactive = no such curve, though single readings can be large or run the other way; the % refers to the signal ratio). An outline of the steps:
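Screening used 2,000 AR-bla HEK293 cells per well, treated 16 h at 37C with test compounds in DMSO alongside positive and DMSO-only controls; beta-lactamase activity was then read by LiveBLAzer B/G FRET fluorescence after 2 h at room temperature.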

Assay [16] has the same target. Briefly: qHTS assay to identify small molecule agonists of the androgen receptor (AR) signaling pathway using the MDA cell line (AID 743040; note: nearly all actives have a fitted effect of over 20% in size). An outline of the steps: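 MDA-kb2 breast carcinoma cells stably carrying an MMTV-driven luciferase reporter (AR- and GR-responsive) were seeded and held 5 h at 37C, 0% CO2, then exposed to compounds in DMSO for 16 h. Luminescence was read 30 min after ONE-Glo addition.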

The target is the same in assay [17]. In words: qHTS assay to identify small molecule antagonists of the androgen receptor (AR) signaling pathway using the MDA cell line (AID 743042; note: nearly all actives have a fitted effect of over 55% in size). The method, boiled down:
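MDA-kb2 cells (human breast carcinoma, stably carrying an MMTV-luciferase reporter responsive to AR and GR) were plated at 3,000 cells/well and preincubated 5 hr at 37C, then given compound plus R1881 agonist for 16 h. ONE-Glo luminescence was read.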

Several values for one entry are separate records, joined by “and”; a condition that tells them apart may be missing. Identical values can stand only once. Some compounds were tested as several samples or in several runs, with calls that do not always agree. Activity calls are given as the source filed them. Unless noted, calls come from the whole dose curve; as a rule, active = well fitted curve in the direction sought with a large enough effect in the repeat runs; inconclusive = weak or mixed curves; inactive = no such curve, though single readings can be large; an effect the other way counts as inactive or inconclusive.

Androgen receptor (Homo sapiens), sequence (P10275 whole entry, looked up): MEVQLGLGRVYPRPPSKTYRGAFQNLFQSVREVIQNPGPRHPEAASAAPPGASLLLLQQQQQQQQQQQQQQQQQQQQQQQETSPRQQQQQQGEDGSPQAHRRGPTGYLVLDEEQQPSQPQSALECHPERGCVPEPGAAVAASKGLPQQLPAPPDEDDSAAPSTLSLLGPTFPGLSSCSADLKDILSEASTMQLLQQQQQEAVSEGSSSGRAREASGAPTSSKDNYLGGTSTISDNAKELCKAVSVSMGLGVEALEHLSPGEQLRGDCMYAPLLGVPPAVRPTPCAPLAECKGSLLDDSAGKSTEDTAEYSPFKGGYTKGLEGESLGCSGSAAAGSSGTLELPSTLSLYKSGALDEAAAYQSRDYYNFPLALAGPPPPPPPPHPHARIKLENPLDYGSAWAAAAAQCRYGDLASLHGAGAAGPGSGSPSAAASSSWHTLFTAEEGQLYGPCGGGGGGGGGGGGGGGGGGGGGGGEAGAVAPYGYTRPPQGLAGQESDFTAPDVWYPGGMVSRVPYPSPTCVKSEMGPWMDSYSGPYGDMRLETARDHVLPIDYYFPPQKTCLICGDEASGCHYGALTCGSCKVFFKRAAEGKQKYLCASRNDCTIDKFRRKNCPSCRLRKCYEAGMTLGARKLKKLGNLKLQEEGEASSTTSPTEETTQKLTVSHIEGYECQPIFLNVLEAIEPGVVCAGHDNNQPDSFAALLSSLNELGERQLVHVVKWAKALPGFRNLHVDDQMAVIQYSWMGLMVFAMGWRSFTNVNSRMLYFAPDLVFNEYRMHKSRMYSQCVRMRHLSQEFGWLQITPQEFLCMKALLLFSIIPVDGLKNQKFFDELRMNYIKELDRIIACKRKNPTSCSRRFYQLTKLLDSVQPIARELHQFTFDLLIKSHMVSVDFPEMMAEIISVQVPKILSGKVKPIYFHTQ

With `C=CC(=O)OCCCCOC(=O)C=C`, the Potency was 27.3 µM (active) in assay [1]; 27.3 µM (active) in assay [2]; 27.3 µM (active) in [3]; 17.2 µM (active) in assay [5]; 43.3 µM (active) in the assay with Aromatase (Homo sapiens). The Potency entry in assay [4], in assay [6], in [7] and in [8] was “inactive” each time.
Turning to `Cc1cc(SCc2sc(-c3ccc(C(F)(F)F)c(F)c3)nc2C)ccc1OCC(=O)O`, the Potency in assay [1] was 54.5 µM (active); in [2], 34.4 µM (active); in [3] it was 54.5 µM (active); in assay [9] it was 38.9 µM (active); in assay [10] it was 61.1 µM (active). Further, in assay [11], the call was inactive. Moreover, the Potency result in assay [7], in assay [8], in assay [12] and in assay [13] was “inactive” in each case.
Turning to `Oc1ccc(C2(c3ccc(O)cc3)CCCCC2)cc1`, the Potency in [3] is 57.9 µM (active); in assay [5] it was 57.9 µM (active); in assay [10], 36.5 µM (active); in [14] it was 0.52 µM [inconclusive] (active); in assay [7], 52.1 µM [inconclusive] (active); in assay [8], 0.818 µM (active). In the assay with Aromatase (Homo sapiens), the Potency was 51.6 µM (active). The compound was called inactive in assay [11]. Also, in assay [13], the Potency result is “inactive”.
As to `CCCCCCCCc1ccc(O)cc1`, the Potency was 21.8 µM (active) in [1]; 25.2 µM (active) in assay [3]; 46.1 µM (active) in [5]; 30.6 µM (active) in assay [10]; 31.7 µM (active) with Aromatase (Homo sapiens). Further, the Potency entry in assay [15], in assay [16], in assay [17] and in assay [13] was “inactive” throughout. Also, the result in assay [11] was inactive.
Regarding `[Cd+2].[Cl-].[Cl-]`, the Potency in assay [1] is 19.5 µM (active) and 24.3 µM (active); in [3] it was 13.8 µM (active) and 24.3 µM (active); in assay [5] it was 24.5 µM (active) and 30.6 µM (active); in assay [10] it was 27.5 µM (active) and 38.6 µM (active); with Aromatase (Homo sapiens), 54.9 µM (active) and inactive. Moreover, the Potency result in [4] is “inactive”. Also, the outcome in [11] was inactive.
In the case of `O=C(CCl)C(Cl)Cl`, the Potency in assay [1] was 5.5 µM (active); in assay [3], 4.9 µM (active); in assay [5], 8.71 µM (active); in [10], 12.3 µM (active); in assay [6] it was 39.3 µM (active); in assay [7], 13.9 µM [inconclusive] (active). For the same compound, the Potency in [8] was 24.6 µM (active); with Aromatase (Homo sapiens) it was 8.71 µM (active).
For `ClC1=C(Cl)[C@]2(Cl)[C@@H]3[C@@H]4C[C@@H]([C@H]5O[C@@H]45)[C@@H]3[C@@]1(Cl)C2(Cl)Cl`, the Potency was 14.5 µM (active) in assay [2]; 25.8 µM (active) in assay [3]; 40.9 µM (active) in assay [5]; 30.6 µM (active) in assay [10]; 34.4 µM (active) with Aromatase (Homo sapiens). The Potency result in [14] and in assay [13] was “inactive” each time.
Turning to `Oc1ccc(C2(c3ccc(O)cc3)c3ccccc3-c3ccccc32)cc1`, the Potency in assay [1] was 68.6 µM (active); in assay [2], 43.3 µM (active); in [3], 54.5 µM (active); in assay [9] it was 54.9 µM (active); in assay [5], 27.3 µM (active); in [10] it was 15.4 µM (active). Also, the compound was classed as inactive in assay [11].
Regarding `O=S(=O)(c1ccc(Cl)cc1)c1ccc(Cl)cc1`, the Potency in [1] was 24.6 µM (active); in [3], 52.8 µM (active); in assay [12], 24.6 µM (active). For the same compound, the Potency entry in [4], in assay [10], in assay [7] and in assay [13] was “inactive” in each case. The outcome in [11] was inactive.
Take `Oc1ccc2ccc3cccc4ccc1c2c34`: the Potency is 30.6 µM (active) in assay [1], 48.6 µM (active) in assay [2] and 30.6 µM (active) in assay [3]. Besides, the Potency entry in assay [9], in assay [4], in assay [6] and in assay [13] was “inactive” throughout.
